MCF10A rerep = A quantitative high throughput screen for small molecules that induce DNA re-replication in MCF 10a normal breast cells; AID 624296, 2012; MCF 10A DNA re-replication, Hoechst nuclear intensity, 48 h; 350,000 compounds, 2.9% hits; Potency, µM (top dose mostly 46.1 µM), for the others: at the top dose activity, positive = re-replication, hits mostly activators; further: % of control where 0% means no effect; nearly all actives have a fitted effect of over 50% in size
PINK1 modulator = A Quantitative High throughput Screen to Identify Chemical Modulators of PINK1 Expression; Potency, µM (series often up to 76.6 µM), without a hit: top-dose activation (PINK1 increase), hits mostly activators; 410,000 compounds, 0.2% hits; PINK1 immunofluorescence, high-content cytometry, 24 h; AID 624263, 2012; active means well fitted activation curve with a large enough effect; inconclusive means small, poorly fitted or top-dose-only effect; cell line not stated here; further: % of control where 0% means no effect; nearly all actives have a fitted effect of over 65% in size
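Measures PINK1 amount and localization on or inside mitochondria by immunofluorescence. Stable cells get compounds at 5 concentrations for 24 hours before fixation and staining; CCCP controls included.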
SW480 rereplic = A quantitative high throughput screen for small molecules that induce DNA re-replication in SW480 colon adenocarcinoma cells. SW480 DNA re-replication, Hoechst DNA content imaging, 48 h. Potency, µM (doses to about 46.1 µM), without a hit: top-dose re-replication activation, actives largely listed as activators. 340,000 compounds, 1.8% hits. AID 624297, 2012; further: % of control where 0% means no effect; nearly all actives have a fitted effect of over 55% in size
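Image-based DNA-content assay: after two days of treatment, nuclei were labelled with the DNA dye Hoechst and imaged, and hits were compounds raising the count of nuclei showing high fluorescence intensity.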
KB-V1 MDR tox = qHTS assay for MDR1-selective chemotherapeutics: Primary screen using the drug-selected MDR subline cells KB-V1 | KB-V1 MDR cells viability, CellTiter-Glo, 72 h | 400,000 compounds, 3.4% hits | Potency, µM (series often up to 46.1 µM), usual class: cytotoxic; further: on the % scale 0 is the no-effect control and ±100 the full control effect; nearly all actives have a fitted effect of over 60% in size
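Drug-selected KB-V1 cells, grown in DMEM lacking phenol red with 10% FBS, receive compound titrations; after three days at 37 degrees C, surviving cell ATP is quantified by CellTiter-Glo luminescence and responses normalized and curve-fitted.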
KB-3-1 tox = qHTS assay for MDR1-selective chemotherapeutics: Primary screen using the parental adenocarcinoma cell KB-3-1. KB-3-1 viability, CellTiter-Glo ATP luminescence, 72 h. AID 1347075, 2019. 400,000 compounds, 1.4% hits. Potency, µM (doses to about 46.1 µM), usual class: cytotoxic; further: on the % scale 0 is the no-effect control and ±100 the full control effect; nearly all actives have a fitted effect of over 60% in size
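Screening of KB-3-1 cells (DMEM, 10% FBS, phenol-red free) ran from lowest to highest compound concentration; after 72 h at 37 °C viability was read luminescently and curves fitted.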
* = called active by the depositor; i = inactive; ? = inconclusive; . = no result given; [ ] = remark or other dose. Only some compounds are listed: those with a hit (about 6.7% of all), similar ones and a draw of the others. Unless noted, the call rests on the fitted dose curve; in most records, active means well fitted curve in the direction sought with a large enough effect; inconclusive means small, poorly fitted or top-dose-only effect, or another doubt; inactive means no such curve, though single readings can be large; an effect the other way counts as inactive or inconclusive. Potency means the concentration at half of the fitted maximal effect.

SMILES	MCF10A rerep	PINK1 modulator	SW480 rereplic	KB-V1 MDR tox	KB-3-1 tox
c1ccc(N2CCOCCOCCOCCOCCOCC2)cc1	-2.7%	-0.3%	-0.6%	i	i
COc1ccc(-n2c(=O)c3c4c(sc3n3cnnc23)CC(C)CC4)cc1 (configuration not stated)	2.5%	-1.8%	0.4%	i	i
CC(=O)c1cc(-c2ccccc2)n(CC(=O)Nc2ccc(C)cc2C)c1C	.	0.8%	.	i	i
NCCCN(Cc1ccc(Cl)cc1)c1ccc(Br)cn1	.	13.7%	.	.	.
CCCCCCCCCCCCCCCC[N+](C)(C)CC	?	1.1%	?	i	?
OC[C@@H]1[C@@H](c2ccccc2)C(c2ccc(F)cc2)=NN1c1ccccc1	?	16.0%	20.6µM*	i	?
CC(=O)N1CCc2c(sc(NC(=O)c3ccc([N+](=O)[O-])o3)c2C#N)C1	1.46µM*	-1.2%	2.31µM*	i	?
CCn1c(-c2ccccc2F)nc2cc(NC(C)=O)cc(C(=O)N3CCNC(=O)C3CC(=O)OC)c21 (configuration not stated)	.	0.6%	.	.	.
CSc1ccc(C(=O)C2CCCN(C(=O)c3ccc4c(c3)no[n+]4[O-])C2)cc1 (configuration not stated)	18.4µM*	-0.2%	-3.3%	?	i
CC(C1=C(CCN(C)C)Cc2ccccc21)c1ccccn1 (configuration not stated)	-1.9%	-5.0%	-0.4%	16.4µM*	i
Cc1nc(N)nc(Nc2ccc(Cl)cc2)c1Br	0.2%	-7.0%[38.3 µM]	-1.3%	20.6µM*	?
O=C(c1cc([N+](=O)[O-])ccc1N1CCOCC1)N1CCN(c2ccc([N+](=O)[O-])cc2)CC1	9.1%	2.5%	-0.8%	?	i
Cc1ccc(-c2csc3ncnc(-n4cnc5ccccc54)c23)cc1	9.2µM*	5.2%	?	?	?
Cc1noc(C)c1-c1nc(Nc2ccc(F)cc2)c2ccccc2n1	.	6.9%	.	.	.
Cc1cccc(C(=O)Nc2ccc(C(=O)/C=C/c3ccncc3)cc2)c1	?	-2.4%	?	i	?
COc1cccc(/C=N\n2c(C)nnc2C)c1OC	1.3%	1.8%	-2.8%	i	i
CC(C)(C)c1ccc(S(=O)(=O)N(CCCN2CCOCC2)Cc2cccs2)cc1	5.8µM*	7.7%	?	i	i
C#CC[N+](C)(C)CCCCCCCCCCCC	25.9µM*	-2.5%	11.6µM*	i	2.06µM*
COC(=O)c1sc2ccccc2c1NC(=O)c1ccc(S(=O)(=O)N2CCCCC2C)cc1 (configuration not stated)	17.3%	4.2%	2.7%	16.4µM*	i
COc1ccc(CCn2c(NN)nc3c2c(=O)[nH]c(=O)n3C)cc1	?	5.8%	14.6µM*	?	13µM*
Fc1cccc2sc(Nc3nc4cc5c(cc4s3)OCCO5)nc12	5.17µM*	3.5%	-5.8%	i	?
O=C(c1cccs1)c1no[n+]([O-])c1C(=O)c1cccs1	11.6µM*	-1.7%	13µM*	?	?
Cc1cc(NC(=O)Cn2c(=O)n(Cc3ccccc3)c(=O)c3ccccc32)no1	12.1%	3.4%	8.0%	7.31µM*	i
C=CCOc1ccc(C(=O)Nc2ccccc2C(=O)NCc2cccnc2)cc1	?	11.7%	?	3.66µM*	5.17µM*
COC(=O)c1ccc(C)c(NC(=O)CN(c2ccccc2)S(=O)(=O)N(C)C)c1	-5.7%	-1.3%	-1.9%	?	i
SMILES	MCF10A rerep	PINK1 modulator	SW480 rereplic	KB-V1 MDR tox	KB-3-1 tox
COc1cc(NC(=O)c2cc(-c3ccccc3Cl)on2)cc(OC)c1OC	20.6µM*	9.1%	?	?	6.51µM*
Cc1ccccc1-c1ccc2c(c1)O[C@H](CN(C)C(=O)C1CC1)[C@@H](C)CN([C@@H](C)CO)S2(=O)=O	.	2.8%	.	?	i
O=C(CSc1ccc(F)cc1)Nc1cccc(S(=O)(=O)N2CCOCC2)c1	2.9%	0.3%	4.8%	i	i
COc1ccc(C)cc1NC(=O)CCNC(=O)Cn1ccc2ccccc2c1=O	10.8%	3.9%	5.5%	i	?
Cc1nc(N)c(C#N)c(-c2ccc3c(c2)OCO3)c1C	?	-0.8%	-4.2%	i	i
O=C(Nc1ccccc1)C1=C[C@@H](C2CC2)C[C@@H](OCCCCO)O1	-7.9%	2.8%	-11.4%	7.31µM*	i
COC(=O)c1cc(CNC(=O)c2ccc3ncccc3c2)cc(NC(=O)c2ccccc2Cl)c1	.	0.4%	.	.	.
C/C(N)=C(/C#N)C(=O)CSc1nnc(-c2ccc3c(c2)OCO3)o1	3.6%	-0.5%[38.3 µM]	11.6µM*	i	i
CCN(CC(=O)Nc1ccc2c(c1)OCCO2)S(=O)(=O)c1cccs1	16.4µM*	2.3%	-2.4%	i	i
N=C1/C(=C/c2cccn2CCOc2ccccc2)C(=O)N=C2SC=C(c3ccccc3)N12	1.3µM*	17.1%	18.4µM*	3.66µM*	?
O=C(c1ccco1)N1CCC2CC1c1c(Cl)cccc12 (configuration not stated)	.	0.9%	.	i	i
Cc1c(C(=O)NCCS(=O)(=O)N2CCN(c3ccccc3F)CC2)cccc1[N+](=O)[O-]	?	8.1%	?	?	23.1µM*
Brc1ccc(C2C3=C(Nc4ncnn42)c2ccccc2OC3c2ccncc2)cc1 (configuration not stated)	?	-32.5%[38.3 µM]	?	20.6µM*	?
COCCOC(=O)c1[nH]c2c(c1C)C(=O)CC(c1ccc(OC)c(OC)c1)C2 (configuration not stated)	8.5%	0.7%	-4.3%	i	i
O=C1c2ccccc2C(=O)N1CCc1csc(-c2cccc(F)c2)n1	?	-1.6%[38.3 µM]	1.4%	16.4µM*	i
COc1ccc(S(=O)(=O)N2CCOCC2)cc1NC(=O)CSc1nnc2n1CCCCC2	0.8%	-0.4%	-1.0%	?	i
Cc1ccccc1N(CC(=O)N/N=C/c1ccc(Cl)cc1)C(=O)c1ccccc1	25.9µM*	-3.3%	?	20.6µM*	?
COc1ccc(NS(=O)(=O)c2ccccc2)cc1NS(=O)(=O)c1ccccc1	.	.	.	i	i
COc1cc(OC)c(NC(=O)CN(C)S(=O)(=O)c2ccc(-c3ccc(=O)[nH]n3)s2)cc1Cl	-0.7%	1.4%	2.8%	i	i
